aSyn UTR act: Activators working through SNCA 5'UTR binding (MLPCN). alpha-synuclein 5'UTR reporter, activators screen. activity score, % (tested at 7.5 µM), hits read low. actives 7.1% (n = 300,000). AID 1814; in the data active = activity score below about -60%
* marks the source's active call; other numbers are inactive results. Only a sample is shown.

SMILES	aSyn UTR act
O=C(Nc1cccc2nsnc12)c1ccc(-c2ccc(Br)cc2)o1	-157*
CC(=O)O[C@H]1C(=O)[C@@]2(C)[C@H]([C@H](OC(=O)c3ccccc3)[C@]3(O)C[C@H](OC(=O)[C@H](O)C(NC(=O)c4ccccc4)c4ccccc4)C(C)=C1C3(C)C)[C@]1(OC(C)=O)CO[C@@H]1C[C@@H]2O (stereo partly specified)	72
COc1ccc(C(=O)N[C@H](C(=O)Nc2nc3c(s2)CCCC3)C(C)C)cc1	-201*
COc1cccc(NC(=O)c2ccc(OC(F)(F)F)cc2)c1	-153*
O=C1CCCc2c1[nH]c1ccc(Cl)cc21	63
Cc1cccc(-c2cc3nc(C)cc(C)n3n2)c1	-235*
COc1ccc(-c2nsc3c(N4CCN(C(=O)c5ccco5)CC4)ncnc23)cc1	-64*
O=C(CSCCO)Nc1ccc(C23CC4CC(CC(C4)C2)C3)cc1	-66*
CC(C)Sc1nc(NCc2ccco2)c2c3c(sc2n1)COC(C)(C)C3	-85*
Cc1nn(-c2nc3ccccc3[nH]2)c(N)c1-c1ccccc1	-183*
Cc1cccc(-n2ncc3c(N(C)Cc4ccccc4)ncnc32)c1	-169*
O=C(Nc1cccc(O)c1)c1ccc(C(F)(F)F)cc1	-166*
Cc1ccc(-c2nc(C(=O)NCCCN3CCOCC3)cc3c2[nH]c2ccccc23)cc1	-65*
O=C(CSc1nnc(-c2ccccn2)o1)Nc1ccccc1	-71*
Cc1nnc2ccc(-c3ccc(NC(=O)c4ccco4)cc3)nn12	-254*
CCOc1ccc(OCc2cccc(C(=O)N/N=C/c3cccnc3)c2)cc1	87
COc1ccccc1/C=C/C(=O)NC(=S)Nc1ccccn1	-126*
COc1ccc(C(=O)Nn2c(SCC(=O)NCc3ccco3)nc3ccccc3c2=O)cc1	81
Cc1ccc2nc(SCC(=O)N3CCOCC3)[nH]c2c1	-89*
Clc1ccccc1/C=N/Nc1cc(N2CCOCC2)ncn1	-151*
O=C1c2ccccc2NC(c2ccc(O)cc2)N1c1ccccc1 (stereo unspecified)	-64*
C=CCSc1nc2ccccc2n1C(=O)/C=C/c1ccc(OC)c(OC)c1	-219*
Cc1ccc(-c2nc(-c3ccccn3)no2)cc1	99
COc1ccccc1NS(=O)(=O)c1cccc(C(=O)NC2CCN(Cc3ccccc3)CC2)c1	83
O=C1c2ccccc2NC(c2ccccc2O)N1c1ccc(F)cc1 (stereo unspecified)	-98*
SMILES	aSyn UTR act
O=C(CSc1nnc(COc2ccc(Cl)cc2)o1)N1c2ccccc2CCc2ccccc21	60
Fc1cccc(F)c1-c1nc(-c2ccncc2)no1	-142*
Nc1cnc(-c2ccccc2)nc1Cl	-63*
CCS(=O)(=O)N1Cc2ccccc2CC1C(=O)Nc1cccc(OC)c1 (stereo unspecified)	-87*
Fc1ccccc1CSc1nc2ncc(Br)cc2[nH]1	-127*
O=C(Nc1cc(F)c(Br)cc1F)c1ccc(Cl)cc1	-152*
O=C(Nc1ccccc1Cl)c1ccc2nccnc2c1	-96*
CN1N=C2c3ccccc3CCC2C1c1ccc(C(F)(F)F)cc1 (stereo unspecified)	-72*
Cc1cc(C(=O)NC2CCCc3c2cnn3-c2cccc(C)c2C)no1 (stereo unspecified)	-118*
O=Cc1cc(N=Nc2ccccc2Cl)ccc1O	-111*
CCn1c(C)nc2cc(C(=O)N/N=C(\C)c3ccccc3O)ccc21	-143*
CCOc1cc(/C=C/c2cc(C(F)(F)F)[nH]c(=O)n2)ccc1O	-79*
COc1cccc(NC(=O)c2ncc(Cl)c(Cl)c2Cl)c1	-224*
COc1ccc2c(c1)c(/C=N/Nc1ccc(C(=O)O)cc1)c(C)n2C	-75*
CC(/C=C/c1ccccc1)=N\Nc1ccccc1[N+](=O)[O-]	-150*
Cc1nn(-c2ccc(N3CCCCC3)nn2)c(C)c1CCC(=O)Nc1ccc(F)cc1	-90*
CC(C)(C)S(=O)(=O)Cc1nc(-c2ccc(Cl)c(Cl)c2)cs1	-67*
Cc1ccc(C)c2nc3sc(C(=O)N4CCOCC4)c(N)c3cc12	-129*
COc1cc(CNCc2ccccn2)ccc1OCc1ccc(Cl)cc1	-66*
c1ccc(C2=Nc3ccccc3SC2c2nc3ccccc3[nH]2)cc1 (stereo unspecified)	-250*
COCCCNC(=O)CCC(=O)Nc1ccc2nc(N3CCOCC3)cc(C)c2c1	-86*
c1ccc(CSc2nnc(-c3ccncc3)o2)cc1	-104*
CC(=O)Nc1cccc(-c2nnc(-c3ccccc3)o2)c1	-150*
COc1ccc(NC(=O)c2nc(S(=O)(=O)Cc3cccc(C)c3)ncc2Cl)c(OC)c1	82
CCCc1ccc(-c2cc(NC(=O)CSc3nnc(N)s3)n(-c3ccccc3)n2)cc1	-146*
SMILES	aSyn UTR act
Nn1c(COc2ccc(Cl)cc2)nc2ccccc2c1=O	-67*
CC(C)(C)c1ccc(-c2nc(C#N)c(NCc3ccncc3)o2)cc1	-107*
COc1ccc(O)c(-c2cc(-c3cccc(Br)c3)n[nH]2)c1	-132*
O=C(Nc1nc(-c2cccs2)cs1)c1ccc(S(=O)(=O)N2CCCC2)cc1	-96*
O=C(c1ccc2c(c1)OCCCO2)c1cccs1	-118*
CCn1c(SCC(=O)N=Nc2c(O)[nH]c3ccccc23)nc2ccccc21	-79*
COCCn1ccc2c(OCC(=O)Nc3cc(OC)ccc3OC)cccc2c1=O	-62*
O=C(Cc1cc2ccccc2o1)NCc1ccc(F)cc1	-79*
Cc1ccc(NC(=O)c2ccc3ccccc3n2)cc1S(=O)(=O)N(C)C	-121*
COc1ccc(-c2nc(CN3CCN(c4cc(C)nc(C)c4)CC3)c(C)o2)c2ccccc12	68
CO/N=C/C(C#N)=C/c1ccc(OC)cc1	-81*
c1cnc2nc(-c3ccc4c(c3)OCO4)cn2c1	-93*
COc1ccc(-n2ncc3c(NCCCN4CCOCC4)ncnc32)cc1	-120*
O=C(NCCc1ccccc1)c1ccncc1	-146*
O=[N+]([O-])c1cccnc1NCCNc1ncc(C(F)(F)F)cc1Cl	-178*
Cc1ccc(-c2nc(N/N=C/c3ccncc3)c3ccccc3n2)cc1	-120*
Cc1cccc(N=Nc2cn[nH]c2-c2ccco2)c1	-125*
COC(=O)Cc1ccc2oc(-c3cccnc3)nc2c1	-64*
Clc1nc(CN2CCCCC2)nc2sc3c(c12)CCCC3	-68*
O=C(CC(Nc1ccccc1)c1ccc(F)cc1)c1ccccc1 (stereo unspecified)	-75*
Cc1nc(-c2ccc3c(c2)OCCO3)cs1	-122*
CSc1nc(N)nc(SCC(=O)c2ccc(C)cc2)c1C#N	-113*
COc1ccc(-c2cc3nc4c(c(=O)n3[nH]2)CCC4)cc1	-158*
COc1ccc(NC(=O)c2csc3c2CCCC3)cc1	-193*
CCN=c1scc(-c2ccc(F)cc2)n1/N=C/c1ccccn1	-73*
SMILES	aSyn UTR act
Cc1ccc(N=Cc2sc(O)c3ccccc23)cc1	-237*
O=C(NNC(=O)c1ccccc1OCc1ccccc1)c1ccccc1O	65
NC(=O)c1oc2ccccc2c1NC(=O)C1COc2ccccc2O1 (stereo unspecified)	-86*
O=C(Nc1cccc(-c2ccc(N3CCOCC3)nn2)c1)c1ccccc1Cl	-110*
CC(=O)C(/C=N/c1cc(-c2ccc(C)cc2)nn1-c1ccccc1)=C(\C)O	-198*
COc1ccc(C(=O)Cn2cnc3ccccc3c2=O)cc1	-146*
O=C(Nc1ccccc1)c1ccc(-c2ccc([N+](=O)[O-])cc2)o1	-98*
COc1ccc(-c2cc3ccccc3s2)cc1[C@H]1[C@H]2C=CC[C@@H](C)[C@@H]2C(=O)N1Cc1ccccc1	-107*
Cc1cccc2nc(=S)n(C(=O)c3ccco3)n12	-221*

Source: PubChem BioAssay (Broad Institute)
